In the library only some 8.3% were active in any assay of this set; here they are far more common.
Giardia FBPA inh – blocks Giardia fructose-bisphosphate aldolase activity; purified Giardia FBPA; Potency, µM (doses to about 59.6 µM), actives largely listed as inhibitors; AID 2451; 0.71% of 290,000 active; A8B2U2; note: nearly all actives have a fitted effect of over 55% in size
Target sequence (A8B2U2 whole entry, looked up): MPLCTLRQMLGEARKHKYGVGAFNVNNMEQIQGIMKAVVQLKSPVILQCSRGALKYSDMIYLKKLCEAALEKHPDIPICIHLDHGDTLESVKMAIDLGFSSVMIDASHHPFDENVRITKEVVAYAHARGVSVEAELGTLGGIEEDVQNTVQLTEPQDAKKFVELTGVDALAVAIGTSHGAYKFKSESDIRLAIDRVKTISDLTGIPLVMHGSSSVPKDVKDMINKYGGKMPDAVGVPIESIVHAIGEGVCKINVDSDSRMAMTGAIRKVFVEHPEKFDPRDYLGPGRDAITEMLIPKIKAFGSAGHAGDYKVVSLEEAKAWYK
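Giardia FBPA (40 nM reagent) was preincubated 10 min at RT with compound (up to 57.5 uM final), then substrate plus GAPDH/TPI/NAD/arsenate coupling system with diaphorase/resazurin was added; resorufin fluorescence (525/598 nm) was read after 20 min.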
HCV inh – HCV inhibition; Huh7.5.1 HCVcc-Cre infection, luciferase reporter, 44 h; Potency, µM (titrated, usually from 41.8 µM), most hits filed as inhibitors; 3.4% of 340,000 active; AID 651820
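After 44 h co-culture of compound, cells and HCVcc-Cre (~0.5 moi), substrate is added for 15 min at room temperature and luciferase measured over 15 sec. Cells were seeded at 1,000/well and pre-cultured 4 h.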
MARV entry inh – inhibitors of Marburg virus binding or cell entry | Marburg virus pseudotyped entry inhibition, cell reporter | Potency, µM (titrated, usually from 37.8 µM), actives largely listed as inhibitors | 1.8% of 300,000 active; calls by dose curve; tested in HEK293 cells
FMDV inh – antivirals against foot and mouth disease virus; FMDV antiviral cell-based qHTS; Potency, µM (doses to about 57.9 µM), actives largely listed as inhibitors; 1.2% of 410,000 active; AID 1159524; calls by dose curve; tested in HEK293T cells; note: read-out not given here; nearly all actives have a fitted effect of over 45% in size
LASV entry inh – inhibitors of Lassa virus binding or cell entry; Potency, µM (series often up to 37.9 µM), hits mostly inhibitors; 1.2% of 300,000 active; Lassa virus pseudotype entry inhibition, cell reporter; calls by dose curve; tested in HEK293 cells; note: nearly all actives have a fitted effect of over 50% in size
HCMV antiviral – blocks human cytomegalovirus replication; HFF cells, HCMV-luciferase reporter, 72 h; active compounds read low; 4.5% of 410,000 active; activity change, negative = inhibition, % at 57.5 µM; AID 1259415; in the data active = activity change below about -60%; inconclusive = no clear call, values can overlap the other calls; inactive = above about -39%
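Two compound doses tested in HFFs infected with HCMV-luciferase, MOI 1 PFU/cell, 72 h at 37C. Lysate luminescence read with OneGlo; data normalized against buffer-only and 10uM Salinomycin inhibitor controls.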
A number is an active result; n = inactive; u = inconclusive; x = not tested or not shown; ! = not confirmed by another sample; [ ] = another dose, or the depositor's remark. Unless noted, calls come from the whole dose curve; as a rule, active = well fitted curve in the direction sought with a large enough effect; inconclusive = small, poorly fitted or top-dose-only effect, or another doubt; inactive = no such curve, though single readings can be large; an effect the other way counts as inactive or inconclusive.

SMILES	Giardia FBPA inh	HCV inh	MARV entry inh	FMDV inh	LASV entry inh	HCMV antiviral
COc1ccc(C(=O)/C=C2/C(=O)Nc3ccccc32)c(OC)c1	n	u	u	u	u	-100
COc1cc2c(O)c3c(c(-c4ccc5c(c4)OCO5)c2cc1OC)C(=O)OC3	n	u	2.3µM	x	3.7µM	-96
O=C(NC1CC(=O)N(c2cccc(F)c2)C1)C(c1ccccc1)c1ccccc1 (stereo unspecified)	x	x	x	n	n	u
CN(Cc1ccccc1)c1ncnc2sccc12	n	8.9µM	u	u	n	n
CCOC(=O)c1c(C)n(C)c2ccc(O)c(CN3CCN(C)CC3)c12	u	u	n	x	n	n
CC[C@H]1Nc2ccc(NC(=O)OC(C)(C)C)cc2[C@@H](NC(=O)OCc2ccccc2)[C@@H]1C	x	x	x	x	x	n
O=C(CSc1nc(Nc2ccccc2)nc(N2CCOCC2)n1)Nc1ccccc1Cl	n	u	u	x	4.6µM	u
Cc1ccc(Cn2cnc3ccccc32)cc1C	n	u	n	u	n	-63
Cc1cccc(Cn2cccc2CNS(=O)(=O)c2ccccc2F)c1	x	x	x	n	n	n
Cc1cccc(CN2C(=O)c3ccccc3Sc3ccc(C(=O)NC4CCCCC4)cc32)c1	x	x	x	n	n	n
COc1cc(C)c(NC(=O)COc2cccc3c2OC(C)(C)C3)cc1OC	x	10µM	x	u	x	x
Cc1ccc(Cl)cc1N1CCN(C(c2ccc(C#N)cc2)c2nnnn2C2CCCC2)CC1 (stereo unspecified)	n	n	5.8µM	n	n	u
Cc1nn(Cc2ccc(Cl)cc2)c(C)c1NC(=O)c1cc(C(C)C)on1	n	11.2µM	u	u	n	u
COc1cc(C)c2occ(/C(C)=N\O)c2c1	n	8.91µM	n	n	n	n
COc1ccc(-c2nc3cc(F)ccc3nc2C(=O)Nc2c(C)cccc2C)cc1	x	x	x	x	x	n
Fc1ccc(-n2[nH]nnc2=S)cc1N1CCCC1	n	n	n	x	n	n
N#Cc1c(NC(=O)c2ccccc2Cl)n(Cc2ccccc2)c2nc3ccccc3nc12	u	u	n	n	u	-70
Cc1cccc(C(=O)NC(NCCc2ccccc2)C(Cl)(Cl)Cl)c1 (stereo unspecified)	n	n	u	u	u	-71.3
CCOC(=O)N1CCN(S(=O)(=O)c2ccc(C)cc2)C1c1ccc(OC)cc1 (stereo unspecified)	n	n	u	n	23µM	n
CCCC(C)C1(CC)C(=O)NC(=Nc2ccc(OC)cc2)NC1=O (stereo unspecified)	n	u	n	n	n	-60
CCOc1ccccc1-n1c(SCC(=O)Nc2ccc(CC)cc2)nc2n[nH]c(C)c2c1=N	n	n	u	n	10µM	x
Cc1cccc(NC(=O)CN2CCN(C(=O)CNC(=O)c3ccc(-c4ccccc4)cc3)CC2)c1C	x	x	x	20µM	x	u
Cc1nc2ccccc2n1CCOc1ccccc1	n	u	u	u	n	u
COc1ccc([C@]23Cc4cc(C#N)ccc4[C@H](O2)c2c(cc(C)n(-c4ccccc4)c2=O)O3)cc1	x	x	n	x	x	x
C[C@H]1Cc2c(-c3ccccc3)nc3c(c2CO1)CN(C(=O)c1ccco1)CC3	n[12.9 µM]	x	x	x	x	x
SMILES	Giardia FBPA inh	HCV inh	MARV entry inh	FMDV inh	LASV entry inh	HCMV antiviral
Cc1c(/C=N/NC(=O)c2ccccc2O)c2ccccn2c1C(=O)c1ccc(F)cc1	n	u	11µM	25µM	u	n
Cc1ccc2cccc(S(=O)(=O)N3CCCc4ccccc43)c2n1	u	u	x	n	x	-65
CC(C)(CNC(=S)NCCc1ccccc1)CNC(=S)NCCc1ccccc1	n	u	u	u	u	-93.4
COc1ccc(-c2c(C#CC(C)(C)O)c3ccccc3n2C)cc1	x	u	x	n	x	n
CN1CCN(c2ccc(Cl)cc2NC(=O)c2cc(=O)[nH]c3ccccc23)CC1	x	n	x	n	x	-98
CCNC(=O)c1cnc2sc(N3CCC(C)CC3)nn2c1=O	x	x	x	n	n	n
Cc1[nH]nc2c1C(c1ccc(F)cc1)C(C#N)=C(N)O2 (stereo unspecified)	n	n	n	u	n	n
COc1cc(/C=C(\C#N)C(=O)NC2CCCCC2C)ccc1OS(=O)(=O)c1ccc(C)cc1 (stereo unspecified)	n	n	n	25.1µM	u	n
CO[C@]12CC(COC(=O)c3cncc(Br)c3)CN(C)[C@@H]1Cc1cn(C)c3cccc2c13 (stereo partly specified)	n	x	x	n	x	x
COc1ccc(C2C(=O)N(C3CCC(C)CC3)CC(=O)N2C2CCCC2)cc1OC (stereo unspecified)	x	x	x	n	n	u
Cc1cc(C)c(N)c(C(=O)O)c1	n	n	x	n	x	u
COc1cc2sc(-c3ccc(S(C)(=O)=O)cc3)c(-c3ccc4c(c3)OCO4)c2cc1OC	x	2.8µM	x	n	x	n
O=[N+]([O-])c1c(Nc2ccc(O)cc2)cc(Cl)c2nonc12	n	7.1µM	x	22µM	x	-100
CCn1nc(C)c(CNC(=O)c2cc(COc3ccc(F)cc3Cl)on2)c1C	n	u	x	u	x	-85
COc1ccccc1NS(=O)(=O)c1cc(NC(=O)c2cc[n+]([O-])cc2)ccc1N1CCCC1	n	n	n	n	n	u
Cc1ccc2[nH]c(-c3ccc(F)cc3F)cc(=O)c2c1	n	x	x	x	x	x
COc1ccc(Cl)cc1C(=O)Nc1ccc2oc(-c3ccc(C(C)(C)C)cc3)nc2c1	x	x	x	n	n	n
CCOC(=O)[C@]1(C(NC(=O)OC)c2ccccc2)CCCC1=O (stereo partly specified)	n[12.9 µM]	x	x	x	x	x
Cc1cc2oc(=O)cc(C)c2cc1NC(=O)CCC(=O)O	n	n	n	x	n	n
N#CC(C#N)=C1c2cc(S(=O)(=O)NCCO)ccc2-c2ccc(S(=O)(=O)NCCO)cc21	u	n	x	n	x	n
O=C(NCCc1ccccc1)c1ccc2nc(-c3ccco3)c(-c3ccco3)nc2c1	u	11µM	u	n	u	x
O=C1COCc2ccc(-c3ccc(Cl)cc3)cc2N1CCN1CCOCC1	x	x	x	x	x	n
O=C(CSc1nc(Nc2ccccc2)nc(N2CCOCC2)n1)Nc1ccc([N+](=O)[O-])cc1	n	11µM	u	n	n	n
O=C(CCNC(=O)C1CCN(S(=O)(=O)c2ccccc2)CC1)NCc1ccc(Cl)cc1Cl	x	n	x	u	x	-74.6
COc1ccccc1NS(=O)(=O)c1cc(NC(=O)c2cc(=O)[nH]c3ccccc23)ccc1N1CCOCC1	n	25µM	x	n	x	n
SMILES	Giardia FBPA inh	HCV inh	MARV entry inh	FMDV inh	LASV entry inh	HCMV antiviral
O=C(Nc1nc2ccccc2n1CCN1CCOCC1)c1cccc([N+](=O)[O-])c1	x	x	u	x	n	x
Cc1ccc(S(=O)(=O)N2[C@@H](c3ccc(Cl)cc3)C(C(=O)O)=CC[C@H]2c2ccc(Cl)c(Cl)c2)cc1	x	n	x	n	x	-64
CN(C(=O)Cn1c(=O)n(Cc2ccc(C(=O)NCc3ccc4c(c3)OCO4)cc2)c(=O)c2ccccc21)c1ccccc1	x	x	n	n	n	n
CCOC(=O)C1=C[C@@H](C(C)(C)C)N(S(=O)(=O)c2ccc([N+](=O)[O-])cc2)[C@H]1c1ccccc1	x	x	x	u	x	-75
CSC1=C(C#N)C(=O)NC(c2ccc(Cl)cc2)S1 (stereo unspecified)	n	n	n	20µM	n	n
COc1cc(OC)cc(-c2oc(=O)c3cc(OC)c(OC)cc3c2C#CCCO)c1	x	u	x	n	x	n
COC(=O)C1=C(c2ccc(-c3ccccc3)c(F)c2)C[C@@H]2CC[C@H]1N2C(=O)NCCO	x	u	x	n	x	n

Screening data deposited in PubChem by National Center for Advancing Translational Sciences (NCATS).
